Bioassay records deposited in PubChem by several laboratories.
APP 5UTR inh: APP translation inhibition | AID 1285 | SH-SY5Y APP 5'UTR-luciferase reporter, luminescence | 190,000 compounds, 0.82% hits | inhibition, % at 2 µM;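 active = inhibition above a set limit, derived from the sample mean plus 3 SD, cut at about 45% in these data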
KLF5 inh: inhibitors of KLF5 expression; DLD-1 KLF5 promoter-luciferase reporter, luminescence; inhibition, % at 5 µM; 290,000 compounds, 0.23% hits; AID 1700;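 active = inhibition above a per-plate limit of that plate's mean compound inhibition plus 3 SD, cut at about 60% in these data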;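 note: 0% = DMSO wells and 100% = LY294002 at 200 µM; higher means less KLF5 promoter-driven luciferase light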
aSyn 5UTR inh: MLPCN primary screen, SNCA 5' untranslated region | alpha-synuclein 5'UTR reporter, inhibitor activity | inhibition, % (tested at 7.5 µM) | 300,000 compounds, 0.82% hits; in the data active = inhibition above about 60%;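 note: H4 neuroglioblastoma cells stably carrying SNCA 5'UTR luciferase fusion; 0% = DMSO wells and 100% = positive control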
IEC-6 tox: counter-screen for KLF5 inhibitors: cytotoxicity in IEC-6 cells | AID 1825 | IEC-6 cytotoxicity, luminescence viability | 290,000 compounds, 0.78% hits | inhibition, % at 5 µM; in the data active = inhibition above about 22%;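 note: 0% = plate median of test compound wells and 100% = cytotoxic reference compound wells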
Ba/F3 V617F tox: reduce viability of Ba/F3 cells dependent on JAK2V617F | Ba/F3 EpoR-JAK2V617F viability, ATP luminescence | inhibition, % at 5.6 µM | 220,000 compounds, 1.1% hits | AID 1446;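 active = inhibition above the campaign mean plus 3 SD over all tested compounds, cut at about 24% in these data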;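 note: cytokine-independent growth of Ba/F3 cells driven by EpoR plus mutant JAK2; 0% = DMSO-treated cells and 100% = JAK inhibitor I control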
BaF3 tox: counter-screen for JAK2V617F inhibitors: parental Ba/F3 viability inhibitors. AID 1486. CellTiter-Glo ATP luminescence. 220,000 compounds, 1.1% hits. inhibition, % at 5.6 µM;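 active = inhibition above a per-campaign cutoff, the mean inhibition of all tested compounds plus 3 SD, cut at about 27% in these data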;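 note: 0% = DMSO wells and 100% = JAK Inhibitor I control wells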
The depositor's hits bear a star; . = no result shown. An excerpt weighted towards active compounds, which were near 2.2% of everything screened.

SMILES	APP 5UTR inh	KLF5 inh	aSyn 5UTR inh	IEC-6 tox	Ba/F3 V617F tox	BaF3 tox
COc1ccc(S(=O)(=O)NCc2ccccn2)cc1NC(=O)c1ccc(C)cc1	.	.	-54	.	.	.
O=C(c1cccc(Br)c1)N1CCN(C(=O)N2CCOCC2)CC1	63*	-47	8	-1	-1	-3
CN1/C(=C\C(=O)CSc2nncn2C)C(C)(C)c2ccccc21	17	-30	7	2	37*	47*
COc1ccc(CN(C(=O)CSc2nnc(-c3c[nH]c4ccccc34)o2)c2ccc(F)cc2)cc1OC	-32	-11	-43	-1	6	9
Cc1ccc(C)c(OCCC(=O)OCC(=O)Nc2ccc(N3CCOCC3)cc2)c1	.	.	1	.	.	.
Cn1cc(C(=O)c2ccc(Cl)cc2Cl)cc1C(=O)N/N=C(\N)COc1ccc(Cl)cc1Cl	7	6	65*	6	0	9
O=C(NCCCN1CCOCC1)c1ccc(/C=C2\Oc3ccccc3N(Cc3ccccc3F)C2=O)cc1	.	-15	-40	-1	.	.
O=C(NC1CC2CCCC(C1)N2Cc1cccs1)c1ccc([N+](=O)[O-])cc1 (stereo unspecified)	-11	5	1	1	0	1
COCCNC(=O)CN(C(=O)c1ccc(N2CCCC2)nc1)c1ccc(F)c(Cl)c1	.	-25	15	2	.	.
Cn1c(=NC(=O)CCl)sc2ccccc21	25	-5	-16	0	13	2
COc1ccc(OC)c(Nc2nc(NCCCN(C)C)nc(N)c2[N+](=O)[O-])c1	.	-2	24	9	58*	50*
Nc1ccc(OC(=O)Nc2ccc(O)cc2)cc1	.	8	91*	6	0	3
CC1(C)Cc2c(c(N3CCOCC3)nc3sc4c(NCc5ccccc5)nnnc4c23)CS1	-16	-22	68*	-4	-3	4
O=C(OCC(=O)N1CCN(c2ccccc2)CC1)c1ccc[n+]([O-])c1	1	-21	-12	1	1	10
CS(=O)(=O)N(CC(N)=O)c1cccc(Br)c1	4	-13	-14	-3	1	93*
O=C(NC(Cc1ccccc1)c1ccc2c(c1)OCCCO2)c1ccccc1 (stereo unspecified)	-16	-6	-16	1	-4	1
CCn1nnnc1SCC(=O)c1cccc(OC)c1	-5	-22	31	-2	0	45*
O=C(Nc1nc2ccccc2s1)C1CCN(S(=O)(=O)c2cc([N+](=O)[O-])ccc2Cl)CC1	.	3	-81	0	4	43*
O=C(CC1(O)C(=O)N(CCc2ccccc2)c2ccccc21)c1ccccn1 (stereo unspecified)	-19	-10	-11	-3	1	6
CN(C(=O)COc1ccccc1C(=O)NCCOc1ccccc1)c1ccccc1	13	-15	-20	7	11	36*
CCOC(=O)CCNC(=O)N1CCCC(CNS(=O)(=O)c2cccs2)C1 (stereo unspecified)	5	2	-12	9	2	3
COc1ccc(S(=O)(=O)Nc2c(C(=O)O)[nH]c3ccc(OC)cc23)c(OC)c1	.	5	0	1	.	.
Cc1ccc(-c2[nH]c3cc(C(N)=O)ccc3c(=O)c2O)cc1	.	.	-21	.	.	.
CCS(=O)(=O)N1N=C(c2cccc(NS(C)(=O)=O)c2)CC1c1ccc(C)cc1 (stereo unspecified)	-5	-45	-24	3	7	10
O=c1c(Cl)c(Cl)cnn1Cc1ccccc1Cl	92*	-3	16	9	16	25
SMILES	APP 5UTR inh	KLF5 inh	aSyn 5UTR inh	IEC-6 tox	Ba/F3 V617F tox	BaF3 tox
Cn1nccc1-c1cc(Cl)cc(Cl)c1O	.	-1	-11	10	2	1
O=C(/C=C/c1ccc(F)cc1)NC(=S)NNC(=O)c1cnccn1	.	2	95*	4	1	-2
CCOC(=O)C1(CC2CC2)CCN(Cc2cc(Cl)c(O)c(OC)c2)CC1	-6	-27	-1	-2	1	3
O=C(Nc1ccccc1)c1cc(S(=O)(=O)NCc2ccncc2)ccc1Cl	.	-1	-1	-2	.	.
COc1ccc(NS(=O)(=O)c2ccc(N3CCOCC3)c(NC(=O)c3ccc(OC)cc3)c2)cc1	-4	-20	7	6	41*	42*
O=C(NCCN1CCCCC1)/C(=C/c1ccco1)NC(=O)c1ccccc1	.	-10	-4	4	.	.
CC1(c2nnc(-c3ccncc3)o2)CC(c2ccccc2)=NO1 (stereo unspecified)	.	.	37	.	.	.
CN(C)CCCNC(=O)c1ccc(-c2nc(-c3ccc(Cl)cc3)cs2)cc1	-31	-123	118*	7	101*	46*
CCOC(=O)N1CCC(=NNC(=O)Cn2ccc(C(F)(F)F)n2)CC1	-18	-1	12	-5	-3	4
COc1ccc(N(CC(=O)Nc2cc(Cl)ccc2OC)S(=O)(=O)c2c(C)noc2C)cc1	54*	-1	71*	3	8	54*
O=C(Cn1c(-c2ccccc2)c[n+]2ccsc12)c1ccccc1	4	13	-25	3	70*	60*
Cc1cccc(C(=O)NCC(=O)OC(C)C(=O)Nc2ccc(Cl)cn2)c1 (stereo unspecified)	.	.	-13	.	.	.
Cc1ccc(CNC(=O)c2ccc3c(=O)c(O)c(-c4ccc(C)cc4)[nH]c3c2)cc1	.	.	94*	.	.	.
COc1cc(OC)cc(C(=O)NCC2CCCN(C(=O)c3csc(C)n3)C2)c1 (stereo unspecified)	.	-26	-16	-5	.	.
CCCCCn1c(=N)n(CC(O)COc2ccccc2OC)c2ccccc21 (stereo unspecified)	-1	11	8	8	18	28*
Cc1ccc2nc(NNC(=O)c3ccc(S(=O)(=O)N4CCc5ccccc5C4)cc3)sc2c1	58*	42	96*	-6	0	7
COc1ccc(OC)c(-c2cc(C(=O)N/N=C/c3ccc(F)cc3)c3ccccc3n2)c1	.	.	14	.	.	.
CCc1ccc2nc(N=C(N)N)nc(C)c2c1	-14	22	48	8	50*	45*
C(=N\NCc1ccccc1)/c1ccc2ncccc2c1	.	-131	-10	4	-3	-3
O=c1cc(-c2ccccc2)nc2cc(-c3ccc(F)cc3)[nH]n12	.	.	-109	.	.	.
CCCCN1C(C)=CC(=C2C(=O)c3ccccc3C2=O)C=C1C	-180	-104	46	8	2	4
O=Cc1cc2ccccc2nc1SCc1ccc(Cl)c(Cl)c1	8	-18	109*	1	-3	-1
COc1ccc(CNC(=S)Nc2cc(C)ccc2C)cc1	70*	-18	21	-2	-2	4
CN(C)c1ccc(/C=C2\SC(=O)N(CCc3nnc(N)s3)C2=O)cc1	.	-36	80*	3	1	-2
